Laboratory results taken from the supplement of paper PMC11732987, “Enantioselective OTUD7B fragment discovery through chemoproteomics screening and high-throughput optimisation” (Communications Chemistry, 2025).

How the values were obtained:
Assay in all cases: log2 ratio of Biotin-Ahx-Ub-VS probe labelling (fragment/DMSO); higher = less target engagement (more negative = stronger competition), active = hit call of the paper (q ≤ 0.05, log2 ratio ≤ -1)
Conditions in all cases: compound concentration: 200 uM; treatment time: 3 h
USP34 = USP34 (UniProt Q70CQ2)
Chain of USP34 (Q70CQ2 whole entry, the tested form may be a part): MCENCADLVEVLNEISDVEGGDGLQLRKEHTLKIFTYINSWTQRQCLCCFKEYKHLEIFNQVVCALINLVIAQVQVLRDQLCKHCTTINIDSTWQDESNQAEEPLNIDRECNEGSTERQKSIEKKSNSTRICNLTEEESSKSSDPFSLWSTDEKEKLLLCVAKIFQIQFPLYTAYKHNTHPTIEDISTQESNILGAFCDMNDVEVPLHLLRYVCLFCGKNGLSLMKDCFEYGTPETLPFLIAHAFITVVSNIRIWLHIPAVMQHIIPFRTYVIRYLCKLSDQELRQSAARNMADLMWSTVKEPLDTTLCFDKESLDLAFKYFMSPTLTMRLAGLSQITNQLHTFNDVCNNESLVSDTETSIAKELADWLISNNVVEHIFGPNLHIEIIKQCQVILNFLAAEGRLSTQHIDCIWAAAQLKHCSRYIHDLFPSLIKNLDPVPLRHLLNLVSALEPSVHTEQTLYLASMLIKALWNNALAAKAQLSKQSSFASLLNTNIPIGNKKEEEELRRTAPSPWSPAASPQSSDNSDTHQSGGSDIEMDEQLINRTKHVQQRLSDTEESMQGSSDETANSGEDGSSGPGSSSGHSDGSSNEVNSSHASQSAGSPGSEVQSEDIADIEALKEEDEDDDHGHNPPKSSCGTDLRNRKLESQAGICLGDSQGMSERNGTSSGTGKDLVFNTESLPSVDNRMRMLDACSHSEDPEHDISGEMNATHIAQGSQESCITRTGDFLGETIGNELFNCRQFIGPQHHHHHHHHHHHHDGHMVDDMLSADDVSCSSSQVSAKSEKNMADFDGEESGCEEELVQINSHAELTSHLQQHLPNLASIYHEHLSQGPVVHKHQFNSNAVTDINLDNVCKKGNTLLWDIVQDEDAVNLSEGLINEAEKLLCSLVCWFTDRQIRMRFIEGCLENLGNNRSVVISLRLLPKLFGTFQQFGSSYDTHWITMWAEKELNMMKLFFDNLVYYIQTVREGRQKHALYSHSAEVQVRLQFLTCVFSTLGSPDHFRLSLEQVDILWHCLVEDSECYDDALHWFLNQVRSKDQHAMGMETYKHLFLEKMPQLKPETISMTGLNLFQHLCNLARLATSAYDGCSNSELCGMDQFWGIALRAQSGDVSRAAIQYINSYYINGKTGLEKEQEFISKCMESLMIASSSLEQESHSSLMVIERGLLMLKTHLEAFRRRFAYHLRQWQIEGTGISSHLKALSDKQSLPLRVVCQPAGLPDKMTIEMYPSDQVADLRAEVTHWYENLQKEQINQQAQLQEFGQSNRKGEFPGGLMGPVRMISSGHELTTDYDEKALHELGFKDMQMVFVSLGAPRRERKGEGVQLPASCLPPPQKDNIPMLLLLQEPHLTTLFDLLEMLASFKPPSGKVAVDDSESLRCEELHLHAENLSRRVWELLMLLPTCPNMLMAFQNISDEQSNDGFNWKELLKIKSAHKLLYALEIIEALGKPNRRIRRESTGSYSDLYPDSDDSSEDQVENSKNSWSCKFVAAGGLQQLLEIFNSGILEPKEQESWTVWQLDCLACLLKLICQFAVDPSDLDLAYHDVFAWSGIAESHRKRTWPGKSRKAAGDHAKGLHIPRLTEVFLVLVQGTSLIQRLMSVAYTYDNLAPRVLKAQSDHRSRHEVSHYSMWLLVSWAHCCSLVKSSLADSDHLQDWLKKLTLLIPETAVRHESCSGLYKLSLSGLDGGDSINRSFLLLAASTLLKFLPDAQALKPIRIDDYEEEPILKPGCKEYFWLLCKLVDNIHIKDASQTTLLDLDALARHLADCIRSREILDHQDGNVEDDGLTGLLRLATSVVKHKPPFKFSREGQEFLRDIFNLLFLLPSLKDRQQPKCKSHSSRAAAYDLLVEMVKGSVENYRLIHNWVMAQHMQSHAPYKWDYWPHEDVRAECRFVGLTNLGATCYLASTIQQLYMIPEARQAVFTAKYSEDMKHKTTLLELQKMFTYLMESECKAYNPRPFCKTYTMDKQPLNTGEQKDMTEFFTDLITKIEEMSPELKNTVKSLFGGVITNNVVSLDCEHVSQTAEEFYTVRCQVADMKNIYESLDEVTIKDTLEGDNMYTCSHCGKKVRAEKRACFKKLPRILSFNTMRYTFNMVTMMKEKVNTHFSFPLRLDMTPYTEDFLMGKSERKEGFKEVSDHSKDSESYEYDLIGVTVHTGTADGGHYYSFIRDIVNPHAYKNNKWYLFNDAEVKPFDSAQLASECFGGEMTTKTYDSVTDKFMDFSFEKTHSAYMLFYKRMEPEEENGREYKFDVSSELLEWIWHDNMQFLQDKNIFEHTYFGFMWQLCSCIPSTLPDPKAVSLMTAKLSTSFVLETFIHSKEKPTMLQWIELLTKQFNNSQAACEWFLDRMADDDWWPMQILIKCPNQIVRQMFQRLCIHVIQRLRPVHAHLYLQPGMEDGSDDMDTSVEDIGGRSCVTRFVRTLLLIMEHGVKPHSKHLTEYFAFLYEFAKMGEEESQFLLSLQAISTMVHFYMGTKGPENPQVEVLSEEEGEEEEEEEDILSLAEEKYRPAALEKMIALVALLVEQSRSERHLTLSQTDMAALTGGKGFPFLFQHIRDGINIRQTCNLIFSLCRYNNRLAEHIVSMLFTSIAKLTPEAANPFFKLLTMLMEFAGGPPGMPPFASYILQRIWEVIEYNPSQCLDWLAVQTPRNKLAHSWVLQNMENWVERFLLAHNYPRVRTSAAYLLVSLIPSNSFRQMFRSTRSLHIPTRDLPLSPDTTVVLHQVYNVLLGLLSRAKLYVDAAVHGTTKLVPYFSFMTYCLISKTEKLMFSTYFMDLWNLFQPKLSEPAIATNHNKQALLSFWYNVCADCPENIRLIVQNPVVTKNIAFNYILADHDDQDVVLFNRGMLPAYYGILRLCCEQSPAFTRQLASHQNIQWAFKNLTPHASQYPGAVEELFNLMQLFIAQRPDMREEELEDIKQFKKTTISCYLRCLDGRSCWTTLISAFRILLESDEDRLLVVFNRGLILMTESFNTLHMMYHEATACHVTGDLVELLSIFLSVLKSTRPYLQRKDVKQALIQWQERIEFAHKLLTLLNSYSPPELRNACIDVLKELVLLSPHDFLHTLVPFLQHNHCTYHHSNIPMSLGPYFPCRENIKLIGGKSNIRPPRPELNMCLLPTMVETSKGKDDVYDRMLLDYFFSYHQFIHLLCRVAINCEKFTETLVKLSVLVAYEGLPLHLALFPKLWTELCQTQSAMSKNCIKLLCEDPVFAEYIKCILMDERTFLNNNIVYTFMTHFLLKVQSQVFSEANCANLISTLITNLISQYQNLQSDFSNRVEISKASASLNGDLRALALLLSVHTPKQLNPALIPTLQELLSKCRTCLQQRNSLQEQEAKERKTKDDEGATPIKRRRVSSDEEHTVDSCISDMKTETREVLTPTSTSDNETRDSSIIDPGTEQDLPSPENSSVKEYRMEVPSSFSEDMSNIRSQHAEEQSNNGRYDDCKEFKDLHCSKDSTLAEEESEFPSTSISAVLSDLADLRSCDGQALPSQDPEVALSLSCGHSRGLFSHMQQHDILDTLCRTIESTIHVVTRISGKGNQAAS
In short: (§1)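 HEK293T lysate, 495 µg per sample in Tris/CHAPS/IGEPAL buffer with protease inhibitors, was treated in triplicate with fragment at 200 µM or vehicle for 3 h and then with Biotin-Ahx-Ub-VS at 0.5 µM final for 1 h. Labelled DUBs were NeutrAvidin-enriched, digested with LysC and trypsin, and run by diaPASEF LC-MS/MS. Spectronaut label-free quantities were global-median-normalised, and values are average log2 fragment/vehicle ratios by unpaired t-test on proteins with ≥2 unique peptides.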

USP36 = target: T1, USP36 (UniProt Q9P275)
T1 sequence (whole entry): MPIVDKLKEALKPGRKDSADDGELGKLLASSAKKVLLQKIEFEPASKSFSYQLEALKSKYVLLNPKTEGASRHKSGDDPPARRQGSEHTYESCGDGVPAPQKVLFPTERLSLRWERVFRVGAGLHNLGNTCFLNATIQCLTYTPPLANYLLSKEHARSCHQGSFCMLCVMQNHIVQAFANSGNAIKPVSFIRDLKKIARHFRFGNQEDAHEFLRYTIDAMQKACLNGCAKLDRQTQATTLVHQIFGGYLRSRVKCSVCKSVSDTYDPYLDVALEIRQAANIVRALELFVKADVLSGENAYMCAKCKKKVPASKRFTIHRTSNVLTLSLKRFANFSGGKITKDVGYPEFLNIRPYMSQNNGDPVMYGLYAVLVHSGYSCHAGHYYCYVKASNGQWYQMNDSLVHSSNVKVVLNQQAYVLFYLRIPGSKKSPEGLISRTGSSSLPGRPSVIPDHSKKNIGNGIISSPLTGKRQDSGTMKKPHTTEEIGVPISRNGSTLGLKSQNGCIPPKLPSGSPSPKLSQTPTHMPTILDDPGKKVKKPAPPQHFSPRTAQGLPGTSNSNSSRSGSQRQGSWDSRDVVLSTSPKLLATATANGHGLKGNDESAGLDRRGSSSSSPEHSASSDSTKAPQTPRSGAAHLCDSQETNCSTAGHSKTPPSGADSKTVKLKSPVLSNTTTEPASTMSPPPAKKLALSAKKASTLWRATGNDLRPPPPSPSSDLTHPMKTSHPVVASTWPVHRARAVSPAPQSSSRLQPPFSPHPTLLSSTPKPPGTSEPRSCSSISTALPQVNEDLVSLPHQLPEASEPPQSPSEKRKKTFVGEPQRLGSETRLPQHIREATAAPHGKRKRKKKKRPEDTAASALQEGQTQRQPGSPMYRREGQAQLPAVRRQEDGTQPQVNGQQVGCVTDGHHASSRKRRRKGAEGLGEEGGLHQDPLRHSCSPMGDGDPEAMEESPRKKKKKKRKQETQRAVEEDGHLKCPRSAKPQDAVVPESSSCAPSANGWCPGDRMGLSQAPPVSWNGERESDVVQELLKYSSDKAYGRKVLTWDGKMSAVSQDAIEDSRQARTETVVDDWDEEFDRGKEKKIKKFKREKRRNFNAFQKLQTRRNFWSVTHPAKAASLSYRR
In short: as §1

USP38 = target: T2, USP38 (UniProt Q8NB14)
T2 sequence (whole entry): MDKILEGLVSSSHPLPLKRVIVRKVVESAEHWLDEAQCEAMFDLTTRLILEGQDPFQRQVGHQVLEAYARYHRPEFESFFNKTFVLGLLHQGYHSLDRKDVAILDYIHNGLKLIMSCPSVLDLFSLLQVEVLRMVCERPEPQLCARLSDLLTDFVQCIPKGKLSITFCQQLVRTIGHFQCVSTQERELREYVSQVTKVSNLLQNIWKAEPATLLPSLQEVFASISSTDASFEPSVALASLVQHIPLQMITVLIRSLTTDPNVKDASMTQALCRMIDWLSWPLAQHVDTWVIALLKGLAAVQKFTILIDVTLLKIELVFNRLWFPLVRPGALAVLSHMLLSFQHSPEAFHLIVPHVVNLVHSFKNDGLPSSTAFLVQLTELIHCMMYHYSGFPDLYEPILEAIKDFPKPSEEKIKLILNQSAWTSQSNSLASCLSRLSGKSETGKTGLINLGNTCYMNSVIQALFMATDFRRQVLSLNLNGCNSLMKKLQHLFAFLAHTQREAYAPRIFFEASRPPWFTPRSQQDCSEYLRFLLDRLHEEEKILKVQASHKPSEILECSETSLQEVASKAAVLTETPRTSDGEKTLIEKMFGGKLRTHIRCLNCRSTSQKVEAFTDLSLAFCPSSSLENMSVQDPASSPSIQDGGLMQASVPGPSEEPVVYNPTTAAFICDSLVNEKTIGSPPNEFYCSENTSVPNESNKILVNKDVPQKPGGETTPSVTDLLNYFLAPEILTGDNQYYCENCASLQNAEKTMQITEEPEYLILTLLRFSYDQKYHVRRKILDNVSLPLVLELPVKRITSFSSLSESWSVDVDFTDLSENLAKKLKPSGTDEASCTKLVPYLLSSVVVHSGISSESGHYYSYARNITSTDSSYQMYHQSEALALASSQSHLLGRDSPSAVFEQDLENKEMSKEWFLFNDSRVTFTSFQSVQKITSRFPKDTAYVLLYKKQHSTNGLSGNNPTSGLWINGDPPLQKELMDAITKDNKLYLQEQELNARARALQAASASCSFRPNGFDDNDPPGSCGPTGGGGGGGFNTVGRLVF
In short: as §1

USP39 = target: T3, USP39 (UniProt Q53GS9)
T3 sequence (whole entry): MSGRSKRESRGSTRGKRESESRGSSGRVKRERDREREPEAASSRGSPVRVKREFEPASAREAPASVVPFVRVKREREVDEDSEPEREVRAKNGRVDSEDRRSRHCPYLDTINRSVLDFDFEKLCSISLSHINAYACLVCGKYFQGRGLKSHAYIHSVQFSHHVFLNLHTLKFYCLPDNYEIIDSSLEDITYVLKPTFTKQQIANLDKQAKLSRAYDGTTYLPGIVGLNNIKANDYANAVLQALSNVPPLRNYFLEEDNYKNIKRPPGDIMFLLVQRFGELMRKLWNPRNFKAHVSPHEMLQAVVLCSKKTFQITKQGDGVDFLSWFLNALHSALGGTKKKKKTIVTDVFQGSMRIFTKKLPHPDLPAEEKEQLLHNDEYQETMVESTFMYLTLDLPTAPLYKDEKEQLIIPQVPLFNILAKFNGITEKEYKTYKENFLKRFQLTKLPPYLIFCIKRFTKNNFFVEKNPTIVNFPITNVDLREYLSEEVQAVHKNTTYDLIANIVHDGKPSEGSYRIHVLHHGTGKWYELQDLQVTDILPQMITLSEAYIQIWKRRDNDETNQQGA
In short: as §1

USP4 = target: T4, USP4 (UniProt Q13107)
T4 sequence (whole entry): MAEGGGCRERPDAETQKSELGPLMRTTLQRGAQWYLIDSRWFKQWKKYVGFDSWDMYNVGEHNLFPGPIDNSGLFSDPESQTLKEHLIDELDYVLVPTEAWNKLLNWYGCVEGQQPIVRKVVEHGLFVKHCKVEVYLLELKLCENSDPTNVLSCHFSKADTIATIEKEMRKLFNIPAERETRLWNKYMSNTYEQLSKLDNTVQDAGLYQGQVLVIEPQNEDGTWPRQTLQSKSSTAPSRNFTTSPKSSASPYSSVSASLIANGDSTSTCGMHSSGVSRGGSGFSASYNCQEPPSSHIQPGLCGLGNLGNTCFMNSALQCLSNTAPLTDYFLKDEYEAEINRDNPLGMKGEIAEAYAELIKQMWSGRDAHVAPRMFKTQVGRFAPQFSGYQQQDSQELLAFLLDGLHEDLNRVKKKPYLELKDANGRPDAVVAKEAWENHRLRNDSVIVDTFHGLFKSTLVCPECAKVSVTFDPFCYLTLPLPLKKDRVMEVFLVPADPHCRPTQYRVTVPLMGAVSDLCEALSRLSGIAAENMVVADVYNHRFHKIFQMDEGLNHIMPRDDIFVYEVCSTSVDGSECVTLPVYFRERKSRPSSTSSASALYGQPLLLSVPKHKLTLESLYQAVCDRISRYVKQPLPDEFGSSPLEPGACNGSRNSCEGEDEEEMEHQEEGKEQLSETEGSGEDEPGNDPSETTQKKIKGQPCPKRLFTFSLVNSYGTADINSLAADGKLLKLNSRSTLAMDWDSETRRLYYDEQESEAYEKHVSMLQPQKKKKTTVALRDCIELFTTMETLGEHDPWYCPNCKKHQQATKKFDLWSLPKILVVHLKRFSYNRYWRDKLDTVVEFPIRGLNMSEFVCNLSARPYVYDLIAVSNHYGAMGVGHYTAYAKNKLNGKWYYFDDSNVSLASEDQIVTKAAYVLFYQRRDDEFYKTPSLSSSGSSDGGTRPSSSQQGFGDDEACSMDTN
In short: as §1

Measured: log2 ratio of Biotin-Ahx-Ub-VS probe labelling

O=C(CCl)NCc1ccc(N2CCOCC2)nc1
inactive: USP34 -0.0991 | USP36 -0.161 | USP38 -0.0678 | USP39 -0.00187 | USP4 0.0133
